Sa growth inh: S. aureus growth inhibition at 42 and 30 °C, primary screen, LtaS inhibitor project, RN4220, two temperatures; relative growth, % (concentration not given with the values); hit rate 0.53% among 170,000; OD600, 20 h, 42 °C; hits give low values; AID 720641, 2013;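 active means relative growth at most 50% at the other temperature and 20+ points below 30 °C, or under 10% at both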
Sa helicase inh: inhibitors of S. aureus replicative helicase, primary screen, biochemical, fluorescence unwinding readout; purified S. aureus helicase, fluorescence unwinding assay; inhibition, % (no concentration beside the values); hit rate 0.05% among 120,000; AID 485395, 2010; in the data active means inhibition above about 25%, passing the limit was not always enough;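 further: 0% = mean of negative control wells and 100% = mean of positive control wells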
HCMV NEC inh: inhibitors of HCMV UL50-UL53 interaction, biochemical, HTRF. AID 1918969, 2023. hit rate 0.15% among 190,000. inhibition, % (test concentration not listed). normalized percent inhibition; in the data active means inhibition above about 27%, passing the limit was not always enough
An asterisk follows results filed as active; x = no result given; ! = not active in a repeat. Only a selection was taken, and hits are over-represented in it overall.

SMILES	Sa growth inh	Sa helicase inh	HCMV NEC inh
Nc1nc(NCc2ccccc2)c(I)c(=O)[nH]1	98.4	15.0	65.8*
O=C(O)C1CC(=O)N(c2cccc(C(F)(F)F)c2)C1 (stereo unspecified)	91.2	9.0	-24.4
O=c1oc2ccccc2cc1-c1cn2cc(Cc3cccc(C(F)(F)F)c3)sc2n1	121.4	0.0	x
Cc1ccc(Cc2c(C)nc3c(-c4ccccc4)c(C)[nH]n3c2=O)cc1	108.2	x	1.9
COc1ccc(/C=C2/SC(=O)N(CCC(=O)Nc3cccc(C)c3)C2=O)cc1OC	x	x	-23.9
CCCCN(CC)S(=O)(=O)c1ccc(C(=O)Nc2nnc(COC)o2)cc1	-0.5*	-3.0	-26.1
CC(C)c1ccc(S(=O)(=O)N2CCN(c3cc(=O)n4nc(-c5ccccc5)sc4n3)CC2)cc1	x	x	43.0*
CN(CC1CCCO1)S(=O)(=O)c1ccc(C(=O)Nc2ccc3c(c2)C(=O)NC3=O)cc1 (stereo unspecified)	95.7	-9.0	-32.8
Cc1ccc2cc(CCNS(=O)(=O)c3ccccc3)c(=O)[nH]c2c1	x	-19.0	-18.0
CN(C1CCCCC1)S(=O)(=O)c1ccccc1NC(=O)COc1ccccc1C#N	110.0	1.0	-6.5
Cc1ccc2c(c1)-c1onc(C(=O)N3CCN(c4ccccn4)CC3)c1CO2	x	x	-15.0
C=CCN(CC=C)S(=O)(=O)c1ccc(C(=O)Nc2nnc(-c3ccc(OC)cc3OC)o2)cc1	94.4	8.0	2.7
O=C(CSc1ncn[nH]1)c1cccc(C(F)(F)F)c1	100.7	-11.0	-3.9
O=C(OCCn1ccnc1)c1ccc(-c2ccccc2)cc1	3.0*	9.0	-32.5
O=C(/C=C/C(=O)c1ccc2ccccc2c1)c1ccccc1	-0.4*	3.0	27.2
Cc1cccc(-c2nn3c(=O)cc(N4CCN(S(=O)(=O)c5ccccc5C)CC4)nc3s2)c1	x	x	-5.0
CCC(=O)Oc1ccc(C=C2C(=O)NC(=O)NC2=O)cc1OC	95.0	26.0	55.9*
O=c1[nH]c2ccccc2nc1NCc1ccccc1	81.3	-1.0	-29.0
CCCCNC(=S)Nc1ccc(SC(F)F)cc1	0.6*	12.0	-20.7
CCc1ccc2c(C)nc(NC3=NC(C)(C)C=C(C)N3)nc2c1	68.2	-36.0	48.6*
CC1=C(C(=O)OC2CCCC2C)C(c2cc3c(cc2Br)OCO3)NC(=O)N1 (stereo unspecified)	x	x	-9.0
CCOc1ccc(S(=O)(=O)N2CCN(c3cc(=O)n4nc(-c5ccccc5)sc4n3)CC2)cc1	x	x	45.0*
CCN(CC)CCNc1cc(-c2cccs2)nc2ccccc12	93.9	x	-11.5
C=CCN(CC=C)S(=O)(=O)c1ccc(C(=O)Nc2nnc(COC)o2)cc1	22.0	-8.0	x
CSC(SC)=C1C(=O)c2ccccc2N(C)S1(=O)=O	102.1	x	-11.1
SMILES	Sa growth inh	Sa helicase inh	HCMV NEC inh
CC1=NN(c2nc3ccccc3s2)C(=O)C1CCC(C)C (stereo unspecified)	1.9*	-3.0	16.3
CCCn1nc(C)cc1N	95.4	6.0	-6.2
Cc1ccc2c(Cl)cc(Cl)c(OCC(=O)Nc3c(F)cccc3F)c2n1	-0.2*	-19.0	7.1
Nc1ccc(O)c(C(=O)O)c1	80.5	x	-68.0
Cc1ccccc1-c1nn2c(=O)cc(N3CCN(S(=O)(=O)Cc4ccccc4)CC3)nc2s1	x	x	-8.7
Oc1ccccc1/C=N/[n+]1ccccc1	85.7	-1.0	-2.7
c1ccc(-c2cnc3nonc3n2)cc1	0.8*	14.0	-47.3
Cc1ccccc1Nc1cc2ccccc2c(=O)[nH]1	86.3	-26.0	57.9*
O=C(Nc1cc(Cl)cc(Cl)c1)C1CC1	78.8	x	2.1
COc1cccc(NC(=O)Cn2nc(N3CCN(c4ccccc4OC)CC3)ccc2=O)c1	x	x	-41.4
COc1cccc(-c2nnc(NC(=O)c3ccc(S(=O)(=O)N(Cc4ccccc4)C(C)C)cc3)o2)c1	0.4*	-3.0	9.1
N#C/C(=C\c1ccco1)S(=O)(=O)c1ccc(Cl)cc1	87.5	4.0	-29.3
COC(=O)[C@@H]1CC(=O)O[C@H](C)C/C=C/C=C/[C@H](O)[C@H](C)C[C@H](CC=O)[C@H](OC2O[C@H](C)[C@@H](OC3C[C@@](C)(O)[C@@H](OC(=O)CC(C)C)[C@H](C)O3)[C@H](N(C)C)[C@H]2O)[C@H]1OC (stereo partly specified)	-0.6*	x	-53.1
CCOc1ccc(NC23SCC(=O)C2CCc2ccccc23)cc1 (stereo unspecified)	2.0*	x	27.9
COC(=O)c1sccc1NC(=O)Nc1cc(NC(=O)c2ccccc2)ccc1N1CCCC1	x	x	-33.4
COc1ccc(C(=O)CS(=O)(=O)c2ccc3c(c2)OCCO3)cc1OC	75.9	-9.0	-23.0
CCC1OC(=O)C(C)C(OC2C[C@@](C)(OC)C(O)C(C)O2)C(C)C(OC2OC(C)CC(N(C)C)C2O)[C@](C)(OC)CC(C)C(=O)C(C)C(O)[C@]1(C)O (stereo partly specified)	x	x	-4.7
C[C@H](NC(=O)c1cccc(C(F)(F)F)c1)c1nc2ccccc2[nH]1	85.8	11.0	-11.6
CCOC(=O)c1c(-c2ccc(C)o2)csc1NC(=S)NC(=O)N(C)C	-0.6*	10.0	-11.5
CCCNC(=O)Nc1ccc2c(c1)N(CC)C(=O)c1ccccc1S2	118.0	1.0	x
CC1CC(=O)Nc2ccccc2S1 (stereo unspecified)	100.4	15.0	-0.3
CC(NC(=O)Nc1cn(C)c(=O)c2ccccc12)c1ccccc1 (stereo unspecified)	x	x	9.6
O=C1N=c2ccccc2=C1c1c(O)[nH]c2ccc(Cl)cc12	48.9*	-7.0	-0.8
Cc1[nH]c2ccccc2c1C(c1cccs1)N1CCN(c2ccccc2)CC1 (stereo unspecified)	0.0*	19.0	-7.8
Cc1cccc(C(=O)Sc2cccccc2=O)c1	-1.0*	0.0	x
SMILES	Sa growth inh	Sa helicase inh	HCMV NEC inh
Cc1ccc2nc(Cn3cc(S(=O)(=O)N4CCCC4)ccc3=O)cn2c1	79.1	17.0	-10.4
Cc1ccc(O)c(C(=O)CC(=O)c2cccs2)c1	6.4*	-8.0	-4.7
CC(=O)Nc1nnc(-c2cccs2)o1	x	-4.0	1.1
CC[C@H]1OC(=O)C[C@@H](O)[C@H](C)[C@@H](O[C@@H]2O[C@H](C)[C@@H](O[C@H]3C[C@@](C)(O)[C@@H](O)[C@H](C)O3)[C@H](N(C)C)[C@H]2O)[C@@H](CC=O)C[C@@H](C)C(=O)/C=C/C(C)=C/[C@@H]1CO[C@@H]1O[C@H](C)[C@@H](O)[C@@H](OC)[C@H]1OC	-0.2*	x	-45.4
CN(CC(=O)Nc1cccc2nsnc12)c1ccccc1	96.1	-11.0	-42.8
CNc1ccc(O)cc1	102.8	28.0	68.9*
COc1ccc(C2CC(=O)N(c3cccc(OC)c3)C(=O)C2)cc1	x	x	-19.9
CN=Cc1cc(-c2ccccc2)n(C)c1S	75.0	9.0	x
CC1(c2ccccc2)NC(=O)N(CC(O)c2ccccc2)C1=O (stereo unspecified)	125.8	-7.0	9.2
Cc1cc(C)[nH]c(=S)n1	77.2	-4.0	-17.3
C[C@H]1c2cccc(O)c2C(O)=C2C(=O)C3(O)C(O)=C(C(N)=O)C(=O)[C@@H](N(C)C)[C@@H]3[C@@H](O)[C@@H]21 (stereo partly specified)	x	x	-20.0
CCOc1ccc(NC(=O)C2NC(=O)CC2c2ccccc2)cc1 (stereo unspecified)	88.8	10.0	-9.0
O=C(CCCc1ccccc1)N1CCCCCCC1	125.3	-3.0	-26.5
